Laboratory results published in PubChem BioAssay.
Active and inactive are the calls of the source.

system: PRMT1 (protein arginine N-methyltransferase 1); experiment: PRMT1 binders on small-molecule microarrays, primary screen, biochemical, small-molecule microarray, 635 nm fluorescence (AID 1088); conditions: small-molecule microarray binding, higher = more signal;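 also: binding of Prmt1 protein to compounds spotted on small-molecule microarray slides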

Composite z-score, 1:
CCCCCCc1nc(-c2cc(C)c(OC)c(C)c2)cc2c1[Si](C(C)C)(C(C)C)OC2

Composite z-score, 1.32:
C=CCNC(=O)[C@H]1[C@@H]2C(=O)O[C@@H](c3ccccc3)[C@@H](c3ccccc3)N2[C@@H](c2ccccc2OCCO)[C@]12C(=O)Nc1ccc(C#CCC(C(=O)OC)C(=O)OC)cc12

Composite z-score, 0.403:
O=C(NCCN1CCOCC1)[C@@H]1c2ccccc2C(=O)N(C2CCCCC2)[C@H]1c1ccc(CO)cc1

Composite z-score, 1.45:
CC(=O)n1cc(C(O)C2C=CC3C(=O)N(c4ccccc4)C(=O)C3N2Nc2ccc([N+](=O)[O-])cc2)c2ccccc21 (centres undefined)

system: not listed separately; experiment: yeast growth modulation, basal conditions, primary screen, YJM789 clinical isolate, OD600, 24 h (AID 1089);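 also: growth of clinical yeast isolate S. cerevisiae YJM 789 seeded 1000 cells per well; test concentration not given here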; conditions: S. cerevisiae YJM789 growth, higher = more signal, called active from +8 up or from −8 down

z-score, inactive:
O=C1c2ccccc2[C@](Cc2ccccc2I)(C(=O)NCC(F)(F)F)[C@H](c2ccc(CO)cc2)N1Cc1ccccc1Cl -0.893, CCCC=C(CCC)[C@@H](NC(=O)c1cccs1)c1ccc(C(F)(F)F)cc1 -0.522, CCCCN1CC=CC23O[C@@H]4C=CCCOC(=O)C4[C@H]2C(=O)N(CCCCCCO)[C@@H]3C1=O (some centres undefined) -0.0739, CCCCCN1CC=CC23O[C@@H]4C=CCCOC(=O)C4[C@H]2C(=O)N(CCCCCO)[C@@H]3C1=O (some centres undefined) -0.286, O=C(NC1CC1)[C@@H]1c2ccccc2C(=O)N(Cc2ccccc2Cl)[C@H]1c1ccc(CO)cc1 -2.17, COCCOC(=O)N1C(=O)[C@@]2(c3cc(C#CCC(C(=O)OC)C(=O)OC)ccc31)[C@H](C(=O)N1CCN(c3ncccn3)CC1)[C@H]1C(=O)O[C@H](c3ccccc3)[C@H](c3ccccc3)N1[C@@H]2c1ccccc1OCCO 1.59, CCCC[C@H]1OB(O)C[C@H]2C1=C(COC)Cn1c(=O)n(-c3ccccc3)c(=O)n12 0.461, Oc1ccc2cc[n+](Cc3sc4ccccc4c3Cl)cc2c1 0.0335, C=C[C@H](OC)[C@@H](OC(=O)Nc1ccc(OC)cc1)c1ccc(O)c(F)c1 0.337, O=C1C2C=CC(C(O)c3cc(C(F)(F)F)cc(C(F)(F)F)c3)N(n3cnnc3)C2C(=O)N1Cc1ccccc1 (centres undefined) -0.572, CCC(CC)C(O)C1C=CC2C(=O)NC(=O)C2N1Nc1ccc(Cl)cc1Cl (centres undefined) 0.446, COc1cc(C(O)C2C=CC3C(=O)NC(=O)C3N2Nc2ccccn2)cc(OC)c1OC (centres undefined) 0.175, CC(C)C(CO)N1C(=O)[C@@H]2C3C(=O)OCCC/C=C\[C@H]3OC23C=CCN(CCN2CCOCC2)C(=O)[C@@H]13 (some centres undefined) 0.366, C=CCN1C(=O)[C@@]2(CC=C)N=C(c3ccc(OCCCO)cc3)O[C@H]2c2ccccc21 -3.69, COC(=O)[C@@]1(Cc2ccccc2)N=C(c2ccc(OCCCO)cc2)O[C@H]1c1ccccc1 -0.774, C=C(COC)/C(=C/C[C@@H](OC(=O)c1ccncc1)c1ccc(CO)o1)c1cc(C(=O)OC)ccc1OC 0.102, CN(C)CCCC[C@@H]1NC(=O)[C@H]2C[C@@H](C(=O)NCCCCCCN)[C@@H](c3ccc(O)cc3)N2C1=O 0.307, CO[C@H]1O[C@H](CO)[C@@H](OC(=O)Nc2ccc(Oc3ccccc3)cc2)[C@H](OC(=O)Nc2ccc3c(c2)OCO3)[C@H]1OC(=O)Nc1ccc2c(c1)OCO2 1.57, Cc1ccc(S[C@]2(C(=O)NC3CC3)CC(=O)N(Cc3ccccc3)[C@@H]2c2ccc(CO)cc2I)cc1 0.0136, CCCC#C[Si](O[C@H](CC)c1cn(Cc2cccc(Cl)c2)nn1)(C(C)C)C(C)C -1.19, COCC(=C=CC[C@@H](O)c1cccc(OCCO)c1)C[C@@H](O)c1ccccn1 1.09, CC(C)C[C@@H]1NC(=O)[C@H](C(C)C)NC(=O)[C@@]23C(=O)N[C@@H](Cc4ccccc4)C2[C@H](C)[C@@]2(C)O[C@H]2C3/C=C/CC/C=C/CNC1=O (some centres undefined) -0.0106, [N-]=[N+]=Nc1ccccc1[C@@H]1OC(c2ccc(OCCCO)cc2)=N[C@]1(Cc1ccccc1)C(=O)N1CCOCC1 0.785, COc1ccc([Si](C)(C)[C@H]2[C@H](CCO)O[C@@]3(C(=O)N(Cc4ccc(N(C=O)c5ccccc5)cc4)c4ccccc43)[C@@H]2C)cc1 1.09, CC(C)=CCCC(C)=CC(O)C1C=CC2C(=O)N(C)C(=O)C2N1Nc1ccccc1 (centres undefined) -0.193
